The record followed here is PubChem BioAssay (NCI).

Test systems include EKVX NSCLC; SN12C renal; UO-31 renal; TK-10 renal; ACHN renal; CAKI-1 renal; A498 renal; CCRF-CEM leukemia; MOLT-4 leukemia; SR leukemia.
Experiment in all cases: NCI-60 one-dose screen, 48 h (100 = growth as untreated, 0 = no growth, -100 = all killed)
Conditions in all cases: 10 µM

Each structure is given as a SMILES string. This is part of a sample that, as a whole, favours compounds with a hit. Of some 83,000 tested, about 20% had one in any assay.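 Percent growth is the endpoint: 0 to 100 indicates growth inhibition (40 means 60% inhibition), 0 means no net growth, and negative values indicate cell death.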 Unmarked numbers belong to inactive results. Calls of active or inactive are those of the source. Rule for the calls: active = growth percent below 10; inactive = the rest.

In the case of `CCN1CCC2(CC1)OC(c1ccccc1)C(c1ccccc1)O2` (stereo unspecified), the growth in the assay on EKVX NSCLC was 107%; in the assay with SN12C renal, 110%; in the assay with UO-31 renal, 87.2%; with TK-10 renal it was 103%; in the assay on ACHN renal, 109%; in the assay with CAKI-1 renal, 111%. Also, the growth with A498 renal was 98.9%; in the assay with CCRF-CEM leukemia it was 91.7%; in the assay with MOLT-4 leukemia, 96.5%; in the assay with SR leukemia, 96.9%.

For the compound `CCc1ccc2c(c1)N(CCO)C1=C(C(=O)OC1)C2c1cc(OC)c(OC)c(OC)c1` (stereo unspecified), the growth in the assay on EKVX NSCLC was 29.9%; in the assay on SN12C renal, 28.8%; in the assay on UO-31 renal, 35.5%; in the assay with TK-10 renal, 57.9%; with ACHN renal, 32.2%; with CAKI-1 renal, 11.4%. Moreover, the growth was -13.7% (active) in the assay on A498 renal, 10.2% in the assay on CCRF-CEM leukemia, 11.4% in the assay with MOLT-4 leukemia and 12% with SR leukemia.

In the case of `O=C1OCC2=C1C(c1cccc(Cl)c1)c1cc3c(cc1N2CCO)CCC3` (stereo unspecified), the growth in the assay with EKVX NSCLC is 38.9%; in the assay on SN12C renal, 21.1%; with UO-31 renal, 19%; with TK-10 renal, 56.6%; in the assay on ACHN renal, 25.5%; in the assay with CAKI-1 renal it was 11.2%. In addition, the growth in the assay with A498 renal was -20.5% (active); with CCRF-CEM leukemia, 10.4%; with SR leukemia, 27.6%.

On to `c1ccc(C(NC2CC3CCC2C3)c2ccccc2)cc1` (stereo unspecified), for which the growth was 96.8% in the assay with EKVX NSCLC; 94% in the assay with SN12C renal; 65% with UO-31 renal; 95.9% in the assay with TK-10 renal; 98.9% with ACHN renal; 87.7% in the assay with CAKI-1 renal. In addition, the growth was 116% with A498 renal, 87.6% in the assay on CCRF-CEM leukemia, 94% in the assay on MOLT-4 leukemia and 90.2% in the assay on SR leukemia.

Take `Nc1ncn([C@@H]2O[C@H](CO)[C@@H](O)[C@H]2O)c(=O)n1`: the growth is 107% with EKVX NSCLC; 14.8% with SN12C renal; 15% in the assay with UO-31 renal; 40.5% with TK-10 renal; 11.8% with ACHN renal; 22.3% in the assay on CAKI-1 renal. The growth in the assay with A498 renal is 28.5%; in the assay with MOLT-4 leukemia, 33.6%; in the assay on SR leukemia, 7.12% (active).

As to `CCCCCCCCCCCCC1C/C=C\CCCC(=O)O1` (stereo unspecified), the growth was 94% in the assay on EKVX NSCLC; 119% in the assay with SN12C renal; 93.1% in the assay on UO-31 renal; 113% with TK-10 renal; 104% in the assay with ACHN renal; 113% with CAKI-1 renal. The values for the growth in the assay with A498 renal, in the assay with MOLT-4 leukemia and with SR leukemia were 128%, 37.4% and -18.4% (active), respectively.

For the compound `COc1ccccc1CNCCN1C(=O)c2ccc3c4c(ccc(c24)C1=O)C(=O)N(CCNCc1ccccc1OC)C3=O`, the growth in the assay on EKVX NSCLC is -78.1% (active); in the assay on SN12C renal, -91% (active); with UO-31 renal, -92.4% (active); in the assay with TK-10 renal, -30.8% (active); in the assay on ACHN renal it was -59.6% (active); in the assay with CAKI-1 renal, -31.3% (active). In addition, the growth with CCRF-CEM leukemia is -50.3% (active); with MOLT-4 leukemia, -41.9% (active); with SR leukemia it was -47.1% (active).
